In the experiment the target is Intestinal-type alkaline phosphatase (Homo sapiens) (UniProt P09923). Put plainly: suppression of intestinal alkaline phosphatase activity – biochemical, luminescence, single concentration, uHTS hits, confirmation (AID 434927).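 Further: plate controls were DMSO wells with enzyme for no effect and wells lacking enzyme for full effect.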 To be noted: purified human IAP, CDP-Star luminescence, 30 min; at 8.3 µM; stronger effect = higher value.

The source made the active and inactive calls.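 How the source made its calls: active means inhibition above about 23% in any of six single-dose repeats (limit read from the data); inactive means the rest.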

In PubChem BioAssay AID434927 (Sanford-Burnham Center for Chemical Genomics, 2010) one finds inhibition data, which are given here for 34 compounds.

Sequence of Intestinal-type alkaline phosphatase (Homo sapiens) (P09923 whole entry, looked up): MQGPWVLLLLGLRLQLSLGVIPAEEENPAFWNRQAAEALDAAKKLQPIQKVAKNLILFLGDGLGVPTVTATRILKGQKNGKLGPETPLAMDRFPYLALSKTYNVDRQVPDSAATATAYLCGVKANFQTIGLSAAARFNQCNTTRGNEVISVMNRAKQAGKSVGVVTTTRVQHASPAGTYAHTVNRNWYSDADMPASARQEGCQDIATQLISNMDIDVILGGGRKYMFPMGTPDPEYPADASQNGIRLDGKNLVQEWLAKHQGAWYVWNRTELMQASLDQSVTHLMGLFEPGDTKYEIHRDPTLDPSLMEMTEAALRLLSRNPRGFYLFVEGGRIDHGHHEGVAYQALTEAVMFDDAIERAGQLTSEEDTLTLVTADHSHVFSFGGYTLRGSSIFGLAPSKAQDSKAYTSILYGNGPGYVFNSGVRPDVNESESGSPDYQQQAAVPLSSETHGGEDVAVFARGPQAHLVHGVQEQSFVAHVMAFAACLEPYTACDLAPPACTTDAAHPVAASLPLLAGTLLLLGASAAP

Broadly, the inhibition is the relative decrease from the control value, in per cent. For `O=C(N/N=C/c1ccc2cccnc2c1)c1nc2ccccc2c(=O)[nH]1`, the inhibition is -193% (inactive).

For the compound `C[C@@H](NC(=O)c1[nH]cnc1C(=O)Nc1ccon1)c1ccccc1`, the inhibition is -80% (inactive).

For the compound `CCN(CC)c1ccc(N=Nc2nn(C)c(C)c2[N+](=O)[O-])cc1`, the inhibition was 34.7% (active).

As for `O=C(NN1C(=O)CSC1=S)C(=O)NN1C(=O)CSC1=S`, the inhibition was 73.8% (active).

Consider `COc1ccc2nc3cc(Cl)ccc3c(Nc3cc(CN4CCCC4)c(O)c(CN4CCCC4)c3)c2n1`, for which the inhibition was -60.1% (inactive).

For `CCc1nnc(NC(=O)CSc2nnc(C)c(=O)n2N)s1`, the inhibition was 41.3% (active).

As to `Cc1cccc(OCC(=O)NNC(=O)c2ccc3nc[nH]c3c2)c1`, the inhibition was -117% (inactive).

On to `CCC1CCCCN1C1Sc2ccc(C(=O)OC)cc2NC1=O` (centres undefined), for which the inhibition is -69.1% (inactive).

`N#Cc1cc(Oc2ccccc2)c(-n2nnc3ccccc32)cc1C#N`: the inhibition is 40.7% (active).

As to `Oc1ccc(N=Nc2c(O)ccc3ccccc23)cc1`, the inhibition is -91.9% (inactive).

On to `Cn1nnnc1N=N/C(=N/Nc1ccccc1)c1ccccc1`, for which the inhibition was 54.9% (active).

For `Cc1ccc(-c2cc(C(=O)N/N=C/c3ccccc3O)n[nH]2)o1`, the inhibition was 39.3% (active).

For `C/C(=N/Nc1ccccc1[N+](=O)[O-])c1ccc([N+](=O)[O-])cc1`, the inhibition was -233% (inactive).

Consider `CC1Cn2c(nnc2C23CC4CC(CC(C4)C2)C3)S1` (centres undefined), for which the inhibition is 95.1% (active).

For the compound `c1ccc(-c2cccc(-c3ccccn3)n2)nc1`, the inhibition is -113% (inactive).

Consider `COc1ccc(CC2CC(=O)N(c3ccc(C)cc3)C2=O)cc1` (centres undefined), for which the inhibition was 23.2% (active).

Turning to `CC1(C)C[C@@H](O)CC2(C1)C[C@]1(C)CC(O)[C@H]2C(C)(C)C1` (some centres undefined), the inhibition is -93.3% (inactive).

For the compound `CCOc1cccc(-c2nc(C(N)=O)c3[nH]c(=O)n(-c4cccc(Cl)c4)c3n2)c1O`, the inhibition was -74.5% (inactive).

For `COc1ccc(CCN2C(=O)c3ccncc3C2=O)cc1OC`, the inhibition was 67.1% (active).

Consider `O=C(Nc1cccc(-c2cccc(F)c2)c1)C1CCN(C2CCC2)CC1`, for which the inhibition is 67.6% (active).

As for `Nc1c(N2CCCC2)cc(Cl)c2nonc12`, the inhibition is 41.3% (active).

`C#CCOCCOCCOCCNc1nc(N2CCN(C(=O)CCCCCCCCCCNC(=O)[C@H]([C@@H](C)CC)n3cc(CCCCN=C(N)N)nn3)CC2)nc(N2CCN(C(=O)CCCCCCCCCCNC(=O)[C@H](CO)n3cc(CCCSC)nn3)CC2)n1`: the inhibition was 38.5% (active).

Turning to `COc1ccc(C(=O)Nc2cccc3c2C(=O)NC3=O)cc1S(=O)(=O)N1CCOCC1`, the inhibition was -85.1% (inactive).

For `CC(C)Oc1ccc(C(=O)Nc2ncn[nH]2)cc1`, the inhibition was -64.7% (inactive).

As to `Cc1nn(C)c(C(=O)NNC(=S)NCc2ccccc2)c1Cl`, the inhibition is -141% (inactive).

Consider `Cc1ccc2c(c1)nnc1nnc(SCC(=O)O)n12`, for which the inhibition was 33.9% (active).

For the compound `CN(C)c1ccc(N=Nc2ccccc2Br)cc1`, the inhibition is -104% (inactive).

Take `CC(C)CCNc1ncnc2c1nnn2Cc1ccccc1Cl`: the inhibition is 40.2% (active).

On to `CC1=NN(Cc2ccccc2)C(=O)/C1=C\c1ccc(N(C)C)cc1`, for which the inhibition is 65.6% (active).

For `CSCCC(NS(=O)(=O)c1ccc(C)cc1)C(=O)NNC(=O)c1csc(N2CCOCC2)n1` (centres undefined), the inhibition is 48.3% (active).

Turning to `O=C1C2C3C=CC(C3)C2C(=O)N1c1n[nH]c(-c2cccnc2)n1` (centres undefined), the inhibition was -82.5% (inactive).

Regarding `CNc1nnc(-c2cc3ccccc3oc2=O)s1`, the inhibition was 33.1% (active).

Regarding `c1ccc(CSCCc2ccncc2)cc1`, the inhibition is -33.2% (inactive).

Regarding `C=CCn1c(O)c(N=Nc2ccccc2O)c2ccccc21`, the inhibition is 36.2% (active).
